# Measured values published in the supplement of paper PMC6411743.
# ± gives the standard deviation of the averaged measurements. Targets with the largest changes are over-represented here; the source holds about 6,200 in all.
# Compound: Nc1ncnc2c1ncn2[C@@H]1O[C@H](COP(=O)(O)OP(=O)(O)NP(=O)(O)O)[C@@H](O)[C@H]1O [adenylyl imidodiphosphate]
# Experiment: NP40-soluble protein abundance relative to vehicle (solubility fold change) (ratio); higher = more soluble protein in presence of AMP-PNP
# Outline: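 Each value is a fold change relative to the detergent-processed vehicle, calculated per replicate from vsn-normalised intensities. Jurkat crude lysate received eight concentrations (0.1 to 10 mM) for 10 min at room temperature and 3 min at 37 °C, then was solubilised in 0.8% NP40 with benzonase (60 min, 4 °C). The ultracentrifuged supernatant was TMT-labelled and run by LC-MS/MS in three independent experiments.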
# UniProt Q16563, sequence (Q16563 whole entry, one chain of several): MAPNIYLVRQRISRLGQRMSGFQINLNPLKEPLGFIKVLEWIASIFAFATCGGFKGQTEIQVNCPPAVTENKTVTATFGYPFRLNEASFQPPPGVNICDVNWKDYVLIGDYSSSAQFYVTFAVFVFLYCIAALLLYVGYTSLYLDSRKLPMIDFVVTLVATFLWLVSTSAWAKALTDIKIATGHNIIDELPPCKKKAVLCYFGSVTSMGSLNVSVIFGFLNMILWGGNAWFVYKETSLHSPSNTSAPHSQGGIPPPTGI
# UniProt O14735, sequence (O14735 whole entry): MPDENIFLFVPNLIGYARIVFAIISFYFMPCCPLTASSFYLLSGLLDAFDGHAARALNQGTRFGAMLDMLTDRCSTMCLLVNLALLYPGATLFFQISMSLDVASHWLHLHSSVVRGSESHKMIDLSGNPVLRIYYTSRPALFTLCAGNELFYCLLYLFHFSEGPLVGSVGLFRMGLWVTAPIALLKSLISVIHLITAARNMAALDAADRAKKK
# UniProt O95232, sequence (O95232 whole entry, one chain of several): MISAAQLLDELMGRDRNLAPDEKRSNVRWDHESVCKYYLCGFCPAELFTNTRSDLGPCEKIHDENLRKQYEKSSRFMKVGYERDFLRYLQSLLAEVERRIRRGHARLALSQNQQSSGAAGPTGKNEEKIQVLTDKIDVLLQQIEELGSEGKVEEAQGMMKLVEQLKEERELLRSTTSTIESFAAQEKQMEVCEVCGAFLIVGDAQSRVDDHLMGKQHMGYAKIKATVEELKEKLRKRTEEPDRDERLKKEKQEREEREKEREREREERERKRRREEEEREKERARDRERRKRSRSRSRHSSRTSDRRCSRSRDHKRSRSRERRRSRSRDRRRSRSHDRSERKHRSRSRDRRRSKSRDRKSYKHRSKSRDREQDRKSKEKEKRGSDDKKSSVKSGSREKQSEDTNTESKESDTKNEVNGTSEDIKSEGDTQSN
# UniProt P62191, sequence (P62191 whole entry, one chain of several): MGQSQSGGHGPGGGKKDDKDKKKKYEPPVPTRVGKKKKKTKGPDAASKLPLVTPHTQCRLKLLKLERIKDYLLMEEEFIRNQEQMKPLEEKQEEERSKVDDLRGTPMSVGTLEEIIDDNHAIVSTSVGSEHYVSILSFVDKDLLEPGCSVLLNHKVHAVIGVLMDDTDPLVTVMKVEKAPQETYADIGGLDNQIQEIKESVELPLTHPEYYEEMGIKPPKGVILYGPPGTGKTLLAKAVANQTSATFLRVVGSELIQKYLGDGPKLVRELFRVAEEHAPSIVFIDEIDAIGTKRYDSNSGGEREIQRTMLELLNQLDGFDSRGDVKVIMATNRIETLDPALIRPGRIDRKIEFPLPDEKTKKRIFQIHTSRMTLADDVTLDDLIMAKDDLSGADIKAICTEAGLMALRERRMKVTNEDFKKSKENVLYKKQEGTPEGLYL
# UniProt P51114, sequence (P51114 whole entry, one chain of several): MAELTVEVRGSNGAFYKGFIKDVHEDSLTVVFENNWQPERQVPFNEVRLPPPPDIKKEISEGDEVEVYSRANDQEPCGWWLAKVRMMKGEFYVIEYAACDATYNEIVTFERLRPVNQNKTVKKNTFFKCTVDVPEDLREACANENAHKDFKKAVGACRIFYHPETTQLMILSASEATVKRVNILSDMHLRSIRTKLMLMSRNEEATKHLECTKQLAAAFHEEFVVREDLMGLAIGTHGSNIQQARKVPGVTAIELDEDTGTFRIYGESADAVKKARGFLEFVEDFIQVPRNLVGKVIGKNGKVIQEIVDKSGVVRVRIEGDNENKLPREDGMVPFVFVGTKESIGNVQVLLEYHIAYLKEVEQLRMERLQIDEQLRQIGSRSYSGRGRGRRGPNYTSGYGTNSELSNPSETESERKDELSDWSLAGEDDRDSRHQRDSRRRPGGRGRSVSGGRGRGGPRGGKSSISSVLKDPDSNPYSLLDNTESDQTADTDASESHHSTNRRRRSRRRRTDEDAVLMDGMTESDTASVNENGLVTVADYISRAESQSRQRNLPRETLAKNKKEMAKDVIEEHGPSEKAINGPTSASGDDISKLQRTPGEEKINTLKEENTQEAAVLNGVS
# UniProt Q13227, sequence (Q13227 whole entry, one chain of several): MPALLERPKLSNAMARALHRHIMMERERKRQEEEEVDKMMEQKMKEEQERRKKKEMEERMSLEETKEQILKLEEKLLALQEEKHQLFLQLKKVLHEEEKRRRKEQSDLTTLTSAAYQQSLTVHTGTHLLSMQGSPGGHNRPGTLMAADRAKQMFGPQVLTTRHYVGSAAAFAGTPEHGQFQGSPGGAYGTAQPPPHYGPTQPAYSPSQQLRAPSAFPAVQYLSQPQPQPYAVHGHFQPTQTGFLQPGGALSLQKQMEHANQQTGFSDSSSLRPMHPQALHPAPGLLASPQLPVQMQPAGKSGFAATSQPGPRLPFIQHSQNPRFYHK
# UniProt Q96MF7, sequence (Q96MF7 whole entry, one chain of several): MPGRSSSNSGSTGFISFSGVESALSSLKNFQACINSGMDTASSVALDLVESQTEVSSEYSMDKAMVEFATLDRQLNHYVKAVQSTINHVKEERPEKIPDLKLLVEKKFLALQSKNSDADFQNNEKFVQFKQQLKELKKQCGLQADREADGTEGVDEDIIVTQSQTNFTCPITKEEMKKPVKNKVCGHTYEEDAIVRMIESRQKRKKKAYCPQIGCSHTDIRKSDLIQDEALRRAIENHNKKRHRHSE
# UniProt P49585, sequence (P49585 whole entry, one chain of several): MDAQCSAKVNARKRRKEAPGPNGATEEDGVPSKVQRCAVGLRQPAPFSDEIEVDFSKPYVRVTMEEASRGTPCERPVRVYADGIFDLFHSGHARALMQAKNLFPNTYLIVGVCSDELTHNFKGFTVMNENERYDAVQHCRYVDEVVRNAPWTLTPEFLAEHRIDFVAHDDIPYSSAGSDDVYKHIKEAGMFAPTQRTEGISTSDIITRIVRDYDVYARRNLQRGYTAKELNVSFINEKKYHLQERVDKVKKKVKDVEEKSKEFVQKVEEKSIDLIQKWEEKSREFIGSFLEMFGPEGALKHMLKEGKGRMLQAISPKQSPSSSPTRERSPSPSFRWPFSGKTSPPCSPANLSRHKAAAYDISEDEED
# UniProt O95772, sequence (O95772 whole entry, one chain of several): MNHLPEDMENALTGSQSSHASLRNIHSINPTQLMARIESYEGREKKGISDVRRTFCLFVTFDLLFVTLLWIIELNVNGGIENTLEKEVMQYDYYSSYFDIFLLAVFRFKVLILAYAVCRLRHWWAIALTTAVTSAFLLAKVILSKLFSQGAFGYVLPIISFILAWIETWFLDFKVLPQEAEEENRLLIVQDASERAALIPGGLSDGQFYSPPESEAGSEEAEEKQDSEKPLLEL
# UniProt O75113, sequence (O75113 whole entry): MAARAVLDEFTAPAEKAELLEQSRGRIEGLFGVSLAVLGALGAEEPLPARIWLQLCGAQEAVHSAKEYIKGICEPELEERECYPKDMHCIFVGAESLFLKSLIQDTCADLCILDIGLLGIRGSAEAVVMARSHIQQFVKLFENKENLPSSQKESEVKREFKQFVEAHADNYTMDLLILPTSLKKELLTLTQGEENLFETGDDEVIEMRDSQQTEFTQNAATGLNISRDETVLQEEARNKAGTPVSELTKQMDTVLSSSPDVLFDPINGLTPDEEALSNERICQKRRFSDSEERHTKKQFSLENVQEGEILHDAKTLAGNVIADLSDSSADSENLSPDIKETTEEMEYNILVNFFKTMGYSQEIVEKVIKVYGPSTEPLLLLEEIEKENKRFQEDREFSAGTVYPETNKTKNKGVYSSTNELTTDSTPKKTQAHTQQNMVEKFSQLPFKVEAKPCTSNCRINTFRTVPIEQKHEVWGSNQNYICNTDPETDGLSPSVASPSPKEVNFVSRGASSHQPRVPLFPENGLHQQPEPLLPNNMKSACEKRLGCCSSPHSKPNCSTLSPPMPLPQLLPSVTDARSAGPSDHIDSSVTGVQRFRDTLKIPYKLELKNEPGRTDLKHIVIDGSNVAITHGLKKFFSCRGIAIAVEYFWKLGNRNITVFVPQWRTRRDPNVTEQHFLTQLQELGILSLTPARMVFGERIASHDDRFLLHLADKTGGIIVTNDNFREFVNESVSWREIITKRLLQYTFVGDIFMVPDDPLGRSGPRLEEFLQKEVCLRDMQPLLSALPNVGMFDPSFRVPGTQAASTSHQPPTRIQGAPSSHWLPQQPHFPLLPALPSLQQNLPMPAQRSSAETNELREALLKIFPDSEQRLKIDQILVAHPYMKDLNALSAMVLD
# UniProt Q9NVU0, sequence (Q9NVU0 whole entry, one chain of several): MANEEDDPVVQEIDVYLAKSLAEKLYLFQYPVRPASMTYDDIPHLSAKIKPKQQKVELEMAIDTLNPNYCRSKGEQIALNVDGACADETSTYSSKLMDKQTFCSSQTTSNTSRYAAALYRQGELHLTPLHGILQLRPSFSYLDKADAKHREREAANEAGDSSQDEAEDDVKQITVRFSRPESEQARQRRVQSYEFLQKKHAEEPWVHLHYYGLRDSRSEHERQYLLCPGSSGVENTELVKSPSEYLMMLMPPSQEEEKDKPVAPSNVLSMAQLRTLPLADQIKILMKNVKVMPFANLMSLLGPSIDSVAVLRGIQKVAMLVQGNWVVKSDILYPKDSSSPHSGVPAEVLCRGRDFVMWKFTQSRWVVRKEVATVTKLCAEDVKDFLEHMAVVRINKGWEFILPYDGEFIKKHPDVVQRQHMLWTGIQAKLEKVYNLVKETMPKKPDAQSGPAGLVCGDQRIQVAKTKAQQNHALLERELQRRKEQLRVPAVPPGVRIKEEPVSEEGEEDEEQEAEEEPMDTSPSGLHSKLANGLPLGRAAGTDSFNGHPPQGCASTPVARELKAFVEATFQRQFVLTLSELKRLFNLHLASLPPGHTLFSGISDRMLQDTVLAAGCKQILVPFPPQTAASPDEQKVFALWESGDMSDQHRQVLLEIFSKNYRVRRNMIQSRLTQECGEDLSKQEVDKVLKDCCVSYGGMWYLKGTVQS
Target,NP40-soluble protein abundance (concentration: 1mM),NP40-soluble protein abundance (concentration: 2mM),NP40-soluble protein abundance (concentration: 4mM),NP40-soluble protein abundance (concentration: 6mM),NP40-soluble protein abundance (concentration: 8mM),NP40-soluble protein abundance (concentration: 10mM)
A0A0B4J220 (UniProt E9PRG8),1.14 ± 0.051,1.15 ± 0.057,1.2 ± 0.045,1.26 ± 0.1,1.4 ± 0.053,1.39 ± 0.046
F5H0R1|Q9H6E5 (UniProt Q9H6E5),0.994 ± 0.023,1.01 ± 0.039,1.02 ± 0.016,0.973 ± 0.032,0.983 ± 0.024,0.978 ± 0.025
E5RFJ1|Q96MF7 (UniProt Q96MF7),1.01 ± 0.028,1.03 ± 0.06,1.02 ± 0.035,0.957 ± 0.033,0.989 ± 0.022,0.9706 ± 0.0092
H3BPB8|P34949 (UniProt P34949),1.029 ± 0.0072,1.01 ± 0.039,1.02 ± 0.027,0.976 ± 0.029,1.01 ± 0.042,0.988 ± 0.048
H7C5I3|J3KR55|P35236|P35236-2|P35236-3 (UniProt P35236),0.978 ± 0.0098,1.01 ± 0.021,0.994 ± 0.037,0.978 ± 0.011,0.959 ± 0.018,0.982 ± 0.033
I3L4X7|Q13227|Q13227-2 (UniProt Q13227),0.982 ± 0.029,1.03 ± 0.059,1.02 ± 0.064,1.08 ± 0.067,1.05 ± 0.019,1.1 ± 0.019
C9JKL2|O95772|O95772-2|C9J3F5|C9JJ39|C9JPX5 (UniProt O95772),1.02 ± 0.019,1.04 ± 0.036,1.01 ± 0.016,0.989 ± 0.028,0.989 ± 0.019,1 ± 0.034
UniProt O14523|O14523-2,0.973 ± 0.015,0.988 ± 0.013,0.985 ± 0.037,0.968 ± 0.027,0.97 ± 0.047,1.01 ± 0.06
CDIPT (UniProt O14735),0.928 ± 0.062,0.896 ± 0.042,1 ± 0.019,1.01 ± 0.088,1.03 ± 0.073,0.974 ± 0.039
CCDC85C (UniProt A6NKD9),0.9594 ± 0.0012,1.0044 ± 0.00019,0.953 ± 0.035,0.9849 ± 0.007,0.9793 ± 0.0043,0.9704 ± 0.0054
B4DXZ6|P51114 (UniProt P51114),1.12 ± 0.029,1.17 ± 0.039,1.3 ± 0.055,1.43 ± 0.15,1.55 ± 0.2,1.62 ± 0.2
C9JYN0|Q16563-2|Q16563 (UniProt Q16563),1.01 ± 0.015,1.06 ± 0.12,1.05 ± 0.042,1.12 ± 0.12,1.12 ± 0.057,1.14 ± 0.17
SCO2 (UniProt O43819),0.972 ± 0.0067,0.949 ± 0.054,0.991 ± 0.04,0.95 ± 0.027,0.936 ± 0.015,0.934 ± 0.045
H7C5G1|Q2TAA2 (UniProt Q2TAA2),0.995 ± 0.037,0.975 ± 0.015,0.98 ± 0.028,0.972 ± 0.016,0.965 ± 0.022,0.981 ± 0.028
K7EK07|P84243 (UniProt P84243+K7EK07),0.97 ± 0.11,1.01 ± 0.094,1.01 ± 0.084,1.08 ± 0.13,1.09 ± 0.15,1.16 ± 0.1
L0R819 (UniProt Q9NWL6),1.04 ± 0.017,1.03 ± 0.074,1.01 ± 0.026,0.996 ± 0.089,0.972 ± 0.055,1 ± 0.044
A0A0A0MQS2|F5H0Q6 (UniProt Q8N2M8),1.06 ± 0.049,1.13 ± 0.083,1.04 ± 0.064,1.06 ± 0.1,1.04 ± 0.043,1.06 ± 0.015
I3L448|Q5TC12 (UniProt Q5TC12),1.01 ± 0.033,1.02 ± 0.015,1.01 ± 0.039,0.992 ± 0.029,0.965 ± 0.027,0.977 ± 0.039
H3BRQ0|Q96CD2 (UniProt Q96CD2),0.997 ± 0.028,0.998 ± 0.014,0.9917 ± 0.0054,1.018 ± 0.008,1 ± 0.041,0.978 ± 0.011
N4BP1 (UniProt O75113),1.01 ± 0.014,1.02 ± 0.039,1.02 ± 0.032,0.979 ± 0.027,0.96 ± 0.012,0.954 ± 0.028
A0A0A6YYH1|H0YLI7|P59780|Q7Z6K5-2 (UniProt Q7Z6K5+P59780+H0YLI7),1 ± 0.04,1.01 ± 0.011,0.9742 ± 0.0072,0.974 ± 0.028,0.965 ± 0.032,0.968 ± 0.017
A0A0C4DH01|Q9NVU0|Q9NVU0-4|Q9NVU0-5|Q9NVU0-2|Q9NVU0-3 (UniProt Q9NVU0),1 ± 0.058,1.02 ± 0.019,1.06 ± 0.052,1.03 ± 0.063,1.02 ± 0.064,1.07 ± 0.081
G3V4X1|P62191|P62191-2 (UniProt P62191),0.942 ± 0.045,0.906 ± 0.049,0.888 ± 0.079,0.896 ± 0.1,0.882 ± 0.1,0.89 ± 0.12
H0YHA7|J3QQ67|Q07020|Q07020-2 (UniProt Q07020),1.02 ± 0.038,0.9774 ± 0.0023,1.01 ± 0.086,0.9115 ± 0.0037,0.766 ± 0.042,1.04 ± 0.082
C9JEJ2|H7BZN1|P49585|C9J050 (UniProt P49585),1.01 ± 0.028,1.02 ± 0.022,1.02 ± 0.015,0.993 ± 0.027,1 ± 0.02,0.996 ± 0.01
F5H7T0|F6RJM5|Q96S38|Q96S38-2 (UniProt Q96S38),0.999 ± 0.0077,1.02 ± 0.028,1.01 ± 0.034,0.9695 ± 0.004,0.991 ± 0.023,0.965 ± 0.046
J3KPP4|O95232 (UniProt O95232),1.02 ± 0.036,1.06 ± 0.058,1.06 ± 0.019,1.22 ± 0.015,1.3 ± 0.039,1.51 ± 0.049
F8VXC8|Q8TAQ2|Q8TAQ2-2|Q8TAQ2-3 (UniProt Q8TAQ2),1.03 ± 0.034,1.07 ± 0.04,1.04 ± 0.047,1.04 ± 0.1,1.04 ± 0.064,1.09 ± 0.1
H7BYF2|Q5JRG1|Q9BVL2|Q9BVL2-2|Q9BVL2-3 (UniProt Q9BVL2),1.031 ± 0.0089,1.1 ± 0.095,1.04 ± 0.053,1.03 ± 0.033,1.04 ± 0.026,1.11 ± 0.06
G3V5N8|Q9HBF4|Q9HBF4-3 (UniProt Q9HBF4),0.991 ± 0.012,0.986 ± 0.035,0.987 ± 0.054,0.96 ± 0.021,0.968 ± 0.0098,0.938 ± 0.047
